In PubChem BioAssay AID2284366 (EPA ToxCast):
Results filed as inconclusive are left out. Calls of active or inactive are those of the source. The calls were made as follows: active = hit-call score of the fitted dose curve at least 0.9, where 1 is the maximum; inconclusive = response in the unintended direction; inactive = score below 0.9.

These compounds were tested on zebrafish Peroxisome Proliferator-activated Receptor gamma (PPARg), gene 557037 (assay: ATG_zfPPARg_EcoTox2: Attagene TRANS-FACTORIAL EcoTox-2 HepG2 Assay for zebrafish Peroxisome Proliferator-activated Receptor gamma (PPARg)).
Procedure: ATG_EcoTox2 is a cell-based, multiplexed assay created by modifying the existing Attagene TRANS-FACTORIAL system to include a panel of nuclear receptors from some or all the following species: human (Homo sapiens), african clawed frog (Xenopus laevis), rainbow trout (Oncorhynchus mykiss), japanese medaka (Oryzias latipes), and zebrafish (Danio rerio). The ECOTOX2-FACTORIAL format uses HepG2, a human liver cell line, with measurements taken at 24 hours after chemical dosing in a 24-well plate. ATG_zfPPARg_EcoTox2 is one of 29 assay components calculated in the ATG_EcoTox2 assay. It is designed to make measurements of mRNA induction, a form of inducible reporter, as detected with fluorescence intensity signals by Reverse transcription polymerase chain reaction (RT-PCR) and Capillary electrophoresis technology.The assay endpoint ATG_zfPPARg_EcoTox2 was analyzed in the positive analysis fitting direction relative to DMSO as the negative control and baseline of activity. Using a type of inducible reporter, measures of mRNA for gain-of-signal activity can be used to understand the reporter gene at the transcription factor-level as they relate to the gene PPARg. Furthermore, this assay endpoint can be referred to as a primary readout, because this assay has produced multiple assay endpoints where this one serves a reporter gene function. To generalize the intended target to other relatable targets, this assay endpoint is annotated to the nuclear receptor intended target family, where the subfamily is non-steroidal.
Human liver HepG2 cells are transiently transfected with multiple reporter transcription units (MRTUs) in 6-well plates using FuGene 6 reagent (Roche; 3 ml FuGene/1 mg DNA). The MRTU constructs are regulated by a cis-regulating element (promoter). Each RTU expresses a GAL4-UAS that regulates the transcription of a nearby target reporter gene sequence. A major difference between the CIS and TRANS system is that in CIS activities of endogenous TFs are measured, whereas the TRANS assay evaluates changes in activities of exogenous, chimeric NR-Gal4 proteins. […] At the end of 24 hour incubation, total RNA was isolated using TriZol reagent (Invitrogen). The isolated RNA is then reverse-transcribed using oligo(dT) primer and Mo-MLV reverse transcriptase (Invitrogen) with DNAse I (Ambion) treatment for 30 min. The one-tenth of the produced cDNA was amplified by PCR using Taq DNA polymerase (Invitrogen) and two reporter sequence-specific primers. The PCR products were fluorescently labeled by primer extension with 6-arboxyfluorescein (6-FAM) 5'-labeled reporter sequence-specific primer (2 min at 95 C, 20 s at 68 C and 10 min at 72 C) and these products were digested with 5U of HpaI (New England Biolabs) for 2h at 37 C. The fragments were purified using Qiaquick PCR columns (Qiagen), analyzed on an ABI 3130xL genetic analyzer (Applied Biosystems) with peak positions identified by using a set of X-rhodamine (ROX)-labeled MapMarker1000 molecular weight standards (BioVentures). The raw capillary electrophoresis data was processed using Attagraph software (Attagene).

Row | SMILES | outcome | AC50
1 | CC(C)OC(=O)C(C)(C)Oc1ccc(C(=O)c2ccc(Cl)cc2)cc1 | inactive | 
2 | Cc1ccc(C)c(OCCCC(C)(C)C(=O)O)c1 | inactive | 
3 | CC(C)(Oc1ccc(Cl)cc1)C(=O)O | inactive | 
4 | C[C@@H]1C[C@H]2[C@@H]3CCC4=CC(=O)C=C[C@]4(C)[C@@]3(F)[C@@H](O)C[C@]2(C)[C@@]1(O)C(=O)COP(=O)(O)O | inactive | 
5 | Cc1cccc(Nc2cc(Cl)nc(SCC(=O)O)n2)c1C | inactive | 
6 | Cc1nc(-c2ccc(C(F)(F)F)cc2)sc1C(=O)NCc1ccc(OC(C)(C)C(=O)O)cc1 |  | 21.3 µM (active)
7 | Cc1c(C)c2c(c(C)c1O)CCC(C)(COc1ccc(CC3SC(=O)NC3=O)cc1)O2 (stereo not given) | inactive | 
8 | C=C(c1ccc(C(=O)O)cc1)c1cc2c(cc1C)C(C)(C)CCC2(C)C |  | 2.23 µM (active)
9 | C[C@]12C=CC(=O)C=C1CC[C@@H]1[C@@H]2C(=O)C[C@@]2(C)[C@H]1CC[C@]2(O)C(=O)CO | inactive | 
10 | CN(CCOc1ccc(CC2SC(=O)NC2=O)cc1)c1ccccn1 (stereo not given) | inactive | 
